Hits are enriched below; roughly 0.99% of the tested compounds scored in any of these assays.
C-LANA FP – inhibitors of KSHV C-LANA binding to DNA, primary screen, biochemical, fluorescence polarization, FAM-LBS DNA, MBP-C-LANA, single point | inhibition, % at 9 µM | actives 0.078% (n = 340,000) | AID 504423, 2011;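 active = highest replicate inhibition at or above 60% at 9 µM, even if other replicates fall short; inactive = all replicates below 60% inhibition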
Cardiac RTF inh – cardiac RTF calcium sensitivity inhibitors, primary screen, biochemical, IANBD-TnC fluorescence, EC70 calcium. Troponin I, cardiac muscle (Homo sapiens) + Troponin T, cardiac muscle (Homo sapiens) + …. IANBD-labeled cardiac RTF, Ca2+ fluorescence. inhibition, % at 7.15 µM. actives 0.12% (n = 340,000);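 active = inhibition above the mean inhibition of all tested compounds plus 3 SD, cut at about 17% in these data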;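 also: assay run at fixed EC70 calcium of 1.6 mM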
RTF Ca sens act – cardiac RTF calcium sensitivity activators, primary screen, biochemical, IANBD-TnC fluorescence, EC20 calcium. Troponin I, cardiac muscle (Homo sapiens) + Troponin T, cardiac muscle (Homo sapiens) + …. IANBD-labeled TnC RTF fluorescence at EC20 calcium; 0% EC20 calcium, 100% full calcium. activation, % at 7.2 µM. actives 0.24% (n = 340,000). AID 493008, 2010;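 active = activation above the mean over all tested compounds plus 3 SD, cut at about 30% in these data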;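 also: rise in fluorescence read as greater calcium sensitivity of cardiac thin filaments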
LANA-H2B inh – blockers of LANA interaction with H2A/H2B – biochemical, FP readout, HTS, primary screen; cell-free LANA-H2A/H2B peptide, fluorescence polarization; inhibition, % (concentration not given with the values); actives 0.6% (n = 320,000); AID 2629, 2010; in the data active = inhibition mostly above about 10%, no sharp cut-off; inactive = mostly below about 6.7%
Keap1 Nrf2 FP – Keap1-Nrf2 protein-protein interaction inhibitors, primary screen, biochemical, fluorescence polarization, single point; Kelch-like ECH-associated protein 1 (Homo sapiens), Q14145; Keap1 Kelch-Nrf2 peptide fluorescence polarization, 1536-well; inhibition, % at 9.4 µM; actives 0.15% (n = 340,000); AID 504523, 2011; in the data active = inhibition above about 12%; inconclusive = no clear call, values can overlap the other calls; inactive = below about 7.3%;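 also: human Keap1 Kelch domain with fluorescein labeled Nrf2 9mer peptide probe; higher means more block of Keap1 binding to Nrf2 peptide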
Target sequence (Q14145 whole entry, looked up, the tested form may be a part): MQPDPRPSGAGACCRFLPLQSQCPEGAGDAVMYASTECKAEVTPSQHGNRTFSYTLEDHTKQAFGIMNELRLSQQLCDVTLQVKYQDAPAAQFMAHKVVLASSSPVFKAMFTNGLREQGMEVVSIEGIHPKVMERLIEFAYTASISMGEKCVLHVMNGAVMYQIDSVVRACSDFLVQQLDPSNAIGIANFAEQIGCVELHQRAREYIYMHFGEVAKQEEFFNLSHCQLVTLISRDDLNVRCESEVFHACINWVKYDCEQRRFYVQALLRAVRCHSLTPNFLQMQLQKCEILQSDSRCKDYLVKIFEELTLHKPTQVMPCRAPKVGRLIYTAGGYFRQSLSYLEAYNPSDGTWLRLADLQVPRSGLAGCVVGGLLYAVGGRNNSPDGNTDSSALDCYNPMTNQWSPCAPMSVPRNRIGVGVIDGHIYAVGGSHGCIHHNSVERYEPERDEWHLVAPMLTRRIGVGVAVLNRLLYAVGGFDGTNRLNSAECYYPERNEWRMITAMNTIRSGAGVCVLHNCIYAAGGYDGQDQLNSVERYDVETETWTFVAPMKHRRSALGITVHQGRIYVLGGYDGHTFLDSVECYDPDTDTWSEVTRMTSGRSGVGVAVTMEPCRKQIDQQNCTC
A number is an active result; 0 = inactive; ? = inconclusive; - = not tested or not shown; + = active, no number; ! = not active in a repeat.

SMILES | C-LANA FP | Cardiac RTF inh | RTF Ca sens act | LANA-H2B inh | Keap1 Nrf2 FP
O=C(O)CCCN1C(=O)/C(=C/c2cn(-c3ccccc3)nc2-c2cccs2)SC1=S | 0 | 0 | 31 | - | 0
Cc1ccc(S(=O)(=O)OCC(=O)Nc2ccc(C(=O)O)c(O)c2)cc1 | 62 | 0 | 0 | - | 0
N#CC1=C(N)SC(N)=C(C#N)C1c1ccc(C(F)(F)F)cc1 | - | - | - | 0 | -
CN(CC(=O)Nc1ccccc1Sc1ccccc1)Cc1nc2ccccc2c(=O)[nH]1 | 0 | 0 | 0 | 0 | 0
O=C(N/N=C/c1ccc(F)cc1)c1ccccc1 | 0 | 0 | 0 | 0 | 0
CN(C)C(CNC(=O)c1ccc(Cl)c(S(=O)(=O)N2CCCCCC2)c1)c1ccccc1 (stereo unspecified) | 0 | 0 | 0 | 14.5 | 0
COc1cc(OC)cc(C(=O)NC(C(=O)Nc2ccc3c(c2)OCO3)C(C)C)c1 (stereo unspecified) | 0 | 0 | 0 | 10.7 | 0
CCOC(=O)C1=C(CN2CCN(c3ccc(F)cc3)CC2)NC(=O)NC1c1cccs1 (stereo unspecified) | 0 | 0 | 0 | 0 | 0
CCCC[n+]1c(C)sc2ccc(C)cc21 | 0 | 0 | 0 | 0 | 0
O=C(CCNC(=O)c1ccc(Br)cc1)NCCCN1CCOCC1 | 0 | 0 | 0 | 51.1 | 0
O=C(N/N=C/c1ccccc1)c1cccc2ccccc12 | 0 | 0 | 0 | 0 | 0
CC(C)=CCc1c2c(c(O)c3c(=O)c4c(oc13)-c1cc(O)c(O)cc1OC4C=C(C)C)C=CC(C)(C)O2 (stereo unspecified) | - | - | - | 0 | -
CCN1C[C@@H]2[C@@H]3C(=O)N(C)C(=O)[C@@H]3[C@](C)(C1=O)N2C(=O)c1ccc(C(C)(C)C)cc1 | 0 | 0 | 0 | - | 0
O=C(N/N=C/c1sc2ccccc2c1O)c1ccccc1 | 0 | 0 | 47.1 | 0 | 0
Cc1cc(C)n2nc(SCC(=O)N3CCN(c4ccc(F)cc4)CC3)nc2n1 | 0 | 0 | 0 | 0 | 0
CCn1ncc(C2=NOC(C(=O)NCc3ccc(Cl)cc3)C2)c1C (stereo unspecified) | 0 | 0 | 0 | 58 | 0
CC(C)C(c1nnnn1Cc1ccc(F)cc1)N1CCC(C(N)=O)CC1 (stereo unspecified) | 0 | 0 | 0 | 38.6 | 0
CCOc1ccc(C2C(C#N)=C(N)SC(N)=C2C#N)cc1OCC | 0 | 0 | 42 | 0 | 0
CC(C(=O)NCc1ccc(Cl)cc1)n1cccc1C(=O)c1ccccc1 (stereo unspecified) | 0 | 0 | 0 | 19 | 0
CC(C)c1ccc(NC(=O)c2cc3c(=O)n(C)c4ccccc4c3n2C)cc1 | 0 | 0 | 0 | 0 | 0
CC1CCCC(C)N1C(=O)Cn1c(=O)sc2ccccc21 (stereo unspecified) | 0 | 0 | 0 | 0 | 0
CN(C)c1ccc(N=Cc2nc(-c3ccccc3)oc2O)cc1 | 0 | 0 | 45.2 | 0 | 0
O=C(O)Cc1ccc(O)c(F)c1 | 0 | 0 | 0 | 47.0! | 0
COc1ccc2cc(/C=C3\SC(=S)NC3=O)c(N3CCOCC3)nc2c1 | 0 | 0 | 0 | 0 | 0
CC1(C2CC2)NC(=O)N(CC(=O)Nc2ccc(C(F)(F)F)cc2)C1=O (stereo unspecified) | 0 | 0 | 0 | 12 | 0
SMILES | C-LANA FP | Cardiac RTF inh | RTF Ca sens act | LANA-H2B inh | Keap1 Nrf2 FP
C[C@H](NC(=O)C1CC(=O)N(c2ccc3c(c2)OCCO3)C1)C(=O)N1CCCCC1 (stereo partly specified) | 0 | 0 | 0 | 15.7 | 0
CC(Sc1nnc(C2CC2)n1C1CC1)C(=O)Nc1cccc(S(=O)(=O)N2CCOCC2)c1 (stereo unspecified) | 0 | 0 | 0 | 18.4 | 0
O=C(NC1CCCCC1)c1cccc2c1C(=O)c1ccc(N3CCCC3)cc1S2(=O)=O | 0 | 0 | 0 | 0 | 0
CCCCC(=O)NCCc1ccc(OC)cc1 | 0 | 0 | 0 | 0 | 0
COc1ccccc1NC(=O)Cn1c(C)cc(=O)c2cccc(OC)c21 | - | - | - | 24.6 | -
Cc1c(NC(=O)C(C)N(c2ccccc2)S(C)(=O)=O)c(=O)n(-c2ccccc2)n1C (stereo unspecified) | 0 | 0 | 0 | 39.9 | 0
COc1ccc(CCN2CC(C(=O)N(C)CCOc3ccccc3)CCC2=O)cc1 (stereo unspecified) | 0 | 0 | 0 | 0 | 0
CCOC(=O)/C(C#N)=C\c1cc(C)n(-c2ccccc2)c1C | 0 | 0 | 0 | 0 | 0

Screens from PubChem.
